This is a sample that favours compounds with a hit; in the whole collection about 3.5% have one here.
MITF primary: MITF inhibitors, primary screen, biochemical, AlphaScreen, human | Microphthalmia-associated transcription factor (Homo sapiens), O75030 | AlphaScreen MITF homodimerization, bead proximity signal | inhibition, % at 2.6 µM | 650,000 tested, 0.91% active; in the data active = inhibition above about 50%;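 note: 0% = vehicle wells with protein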
Target sequence (O75030 whole entry, looked up): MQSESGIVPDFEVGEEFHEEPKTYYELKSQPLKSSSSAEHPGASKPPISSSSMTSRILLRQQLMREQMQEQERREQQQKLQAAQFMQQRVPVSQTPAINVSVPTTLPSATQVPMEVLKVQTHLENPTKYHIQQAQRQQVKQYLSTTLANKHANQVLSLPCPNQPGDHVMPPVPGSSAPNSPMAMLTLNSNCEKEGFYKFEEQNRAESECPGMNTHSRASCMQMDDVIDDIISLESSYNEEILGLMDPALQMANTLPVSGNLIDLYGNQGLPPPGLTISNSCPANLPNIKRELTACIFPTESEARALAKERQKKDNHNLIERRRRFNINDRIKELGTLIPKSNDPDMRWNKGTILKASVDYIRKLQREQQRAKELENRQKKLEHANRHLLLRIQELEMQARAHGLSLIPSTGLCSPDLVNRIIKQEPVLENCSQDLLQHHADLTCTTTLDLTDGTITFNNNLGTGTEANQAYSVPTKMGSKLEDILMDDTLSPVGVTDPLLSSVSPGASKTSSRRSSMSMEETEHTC
GPR151 activ: activators of human GPR151, primary screen, cell-based, PathHunter beta-arrestin, luminescence; G-protein coupled receptor 151 (Homo sapiens), Q8TDV0; PathHunter beta-arrestin GPR151 cells; activation, % at 11.2 µM; 650,000 tested, 1% active; in the data active = activation above about 4.9%;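 note: 0% = median of compound wells and 100% = cells with positive control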
TEAD-YAP inh: TEAD-YAP interaction inhibition, primary screen, TEAD-YAP interaction inhibitor project, luminescence, HEK-TIYL cells; TEAD-Gal4/YAP UAS-luciferase luminescence; 640,000 tested, 1.4% active; AID 1259422, 2018; inhibition, % at 9.12 µM; in the data active = inhibition above about 32%;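 note: 0% = median of test compound wells and 100% = reference inhibitor wells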
FBW7 act: FBW7 E3 ligase activators, primary screen, biochemical, AlphaScreen, human; F-box/WD repeat-containing protein 7 (Homo sapiens), Q969H0; AlphaScreen FBW7–phospho-cyclin E peptide binding, activator screen; normalized activity (activation), % at 26.1 µM; 650,000 tested, 0.13% active; in the data active = normalized activity above about 1.9%;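 note: purified mutant Fbw7 with reduced substrate affinity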
GPR151 confirm: GPR151 activators, triplicate retest, confirmation, cell-based, PathHunter beta-arrestin, luminescence | GPR151 PathHunter beta-arrestin cells, 90 min; % of EA-reagent control over plate median | shares compounds with GPR151 activ | activation, % at 11.2 µM | AID 1508609, 2020 | 6,700 tested, under 10 active;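 active = mean percent activation across replicates above the confirmation screen cutoff of 4.91%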
GPR119 ag: GPR119 activators in beta-arrestin cells, counter-screen for GPR151 activator project, cell-based, PathHunter beta-arrestin, luminescence, triplicate; shares compounds with GPR151 activ; 90 min; 0 = compound-well median, 100 = enzyme-acceptor control; activation, % at 11.2 µM; 6,700 tested, 0.3% active; AID 1508611, 2020;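 active = mean percent activation in the counterscreen above 29.09%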;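 note: counterscreen on off-target GPR119 to flag nonselective hits from the GPR151 activator screen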
Numbers without * were called inactive; / = no result given; ! = repeats disagree.

SMILES	MITF primary	GPR151 activ	TEAD-YAP inh	FBW7 act	GPR151 confirm	GPR119 ag
COc1ccc(C(=O)OCC(=O)c2cc(C)n(CC(F)(F)F)c2C)cc1[N+](=O)[O-]	-6	0	9	0	/	/
COC(=O)C(CCSC)NC(=O)c1ccc(Cl)cc1Cl (stereo not given)	8	9.7*	-4	0	1	10
COc1ccc(CNCc2ccc3ccccc3c2)cc1OC	34	5.1*	4	0	1	1
CCn1c(O)c(C=NC2CCCC2)c(=O)[nH]c1=S	-12	5.2*	3	0	0	0
Cc1cc(C)nc(NS(=O)(=O)c2ccc(NC(=O)Cc3ccc(F)cc3)cc2)n1	5	0	-2	0	/	/
CC(NS(C)(=O)=O)c1ccccc1 (stereo not given)	-5	6.3*	4	0	0	-1
Cn1ncc(-c2ccnc(Nc3ccc(N4CCOCC4)cc3)c2)c1Nc1ccccc1	-4	2	20	-1	/	/
O=C(CSc1n[nH]c(=O)n1C1CC1)NCc1ccc2c(c1)OCO2	-12	6.3*	17	0	0	0
Cn1nc(CC(=O)Nc2ccc3c(c2)OCO3)c2ccccc2c1=O	0	0	26	0	/	/
C[C@H]1C[C@@H]2[C@H]([C@@H](O)C[C@@]3(C)[C@H]2CC[C@]3(O)C(=O)CO)[C@@]2(C)C=CC(=O)C=C12	3	6.9*!	/	0	0	0
CC(C)CC1=NN(C(=O)C(=O)NCCc2ccccc2)C(O)(C(F)(F)F)C1 (stereo not given)	0	5.5*	-2	0	0	1
CCCCCn1c(=O)c2c(nc3n(Cc4ccc(OC)cc4)c(C)cn23)n(C)c1=O	1	4.9*	7	0	-1	-7
COc1ccc(/C=C2/c3ccccc3-c3cc4c(C)cc(C)nc4cc32)cc1OC	4	5.8*	-9	0	1	1
Cc1ccc(-n2nnc3c(=O)n(CC(=O)N4CCCC4)cnc32)cc1Cl	-16	0	5	0	/	/
CCN1CCCC1CNS(=O)(=O)c1cc(Br)cc2c1N(C(C)=O)CC2 (stereo not given)	18	0	6	0	/	/
Cc1cnn(C)c1C(=O)Nc1c2c(nn1-c1nc3ccccc3s1)CCC2	4	20*	1	0	0	-2
CCCCOC(C)n1cc(Cl)c(=O)[nH]c1=O (stereo not given)	8	5.1*	7	0	0	-2
Cc1ccc(NC(=O)CNC(=O)c2c[nH]c3ccccc23)cc1F	2	5.7*	2	0	0	-5
O=C(Nc1ccc2c(c1)OCO2)c1csc(N2CCN(Cc3ccc4c(c3)OCO4)CC2)n1	0	6.4*	4	0	1	6
COc1ccc2ccccc2c1/C=C1\C(=O)NC(=O)N(c2ccc([N+](=O)[O-])cc2)C1=O	10	6.7*	8	0	0	0
CC(=O)c1ccc(N2CCN(C(=S)Nc3cccc([N+](=O)[O-])c3)CC2)cc1	1	5.2*	-12	0	0	0
CCNc1nc(NCCc2ccc(O)cc2)c2ncn(-c3ccsc3)c2n1	10	0	17	0	/	/
Fc1ccc(C(CCCN2CCN3CCCC3C2)c2ccc(F)cc2)cc1 (stereo not given)	-4	1	-1	0	/	/
O=C(CC(NCc1ccccc1)C(=O)O)Nc1cc(Cl)ccc1Cl (stereo not given)	0	7.2*	1	0	0	14
CC(=O)Nc1cccc(N=Cc2cc(Cl)cc(Cl)c2O)c1	-4	5.7*	-6	0	1	9
SMILES	MITF primary	GPR151 activ	TEAD-YAP inh	FBW7 act	GPR151 confirm	GPR119 ag
CCOc1ccc(C2C(C#N)=C(N)Oc3c2c(C)nn3-c2ccccc2)cc1OC (stereo not given)	19	6.4*	-8	0	0	-5
C(=N\Nc1nc(-c2ccncc2)cs1)/c1cccnc1	11	2	1	0	/	/
CCOc1ccc(-n2c(SCC(=O)Nc3cc(C)on3)nc3c(c2=O)SCC3)cc1	4	5.1*	-38	0	1	5
CCOC(=O)c1c(NC(=O)CN2C(=O)CSC(C)C2=O)sc2c1CCCC2 (stereo not given)	-18	-1	6	1	/	/
Cc1cc(C)nc(/N=C(\N)Nc2ccc([N+](=O)[O-])cc2C)n1	0	2	-1	0	/	/
Cc1ccc(NC(=O)Nc2cc(C)ccn2)cc1	4	0	-26	0	/	/
CCOc1ccc(Br)cc1S(=O)(=O)N1CCN(c2ccccc2O)CC1	-2	2	-5	0	/	/
CCC(C)NC(=O)Cn1c(=O)n(-c2ccc(C)cc2)c(=O)c2sccc21 (stereo not given)	-14	1	-2	0	/	/
CCOc1ccc2c(-c3cc4cc(Br)ccc4oc3=O)cc(=O)oc2c1	-3	7.9*	-3	0	0	-12
CCCN(CCO)Cc1ccc(Cl)c(Cl)c1	16	2	7	0	/	/
CN(C)CCNCCOCCOc1ccccc1-c1ccccc1	0	-1	5	0	/	/
O=C(Nc1ccc(Br)c(Cl)c1)C1CC(=O)N(C2CCCCC2)C1 (stereo not given)	-15	-1	0	0	/	/
CC(=O)c1ccc(OCCCCN2CCCC2)cc1	19	2	-6	0	/	/
Nc1ncc(Br)cc1S(=O)(=O)N1CCN(C2CCCCC2)CC1	4	13*	4	0	1	10
CN(C)c1cccc2c(S(=O)(=O)Nc3nccnc3-c3ccc(C=O)cc3)cccc12	2	5.9*	2	0	2	-7
CCC(C)OC(=O)C1=C(C)NC(=O)NC1c1ccccc1Br (stereo not given)	-7	1	-7	0	/	/
Cc1ccc(NC(=O)C2(N(C)C(=O)Cc3nc(N)n[nH]3)CCCCC2)cc1	47	-2	6	0	/	/
Cc1ccccc1NC(=O)Cn1nc(C)n2cccc2c1=O	7	8.6*	4	0	-1	-12
O=C(CNC(=O)c1cccs1)OCc1c(F)cccc1Cl	3	1	-1	0	/	/
C=CCOc1ccccc1CN1CCc2nncn2CC1	5	7.4*	-3	0	0	4
CCOc1cc(NC(=O)C2CCCO2)c(OCC)cc1NC(C)=O (stereo not given)	20	15*	-8	0	1	10
O=C(NS(=O)(=O)c1ccccc1)c1ccccc1O	-11	5.6*	2	0	0	-5
CN(C)CC(O)COC(c1ccccc1)c1ccccc1 (stereo not given)	-4	7.7*	7	0	0	-4

Compound activity from PubChem BioAssay.
